Assay results as given in PubChem BioAssay (Tox21).
“And” between values parts separate entries of the source, which are not always exact repeats. Equal entries are not always repeated. Results filed as inconclusive are left out. The source made the active and inactive calls. The call rests on the fitted dose curve; in most records, active means well fitted curve in the direction sought with a large enough effect in the repeat runs; inconclusive means weak or mixed curves; inactive means no such curve, though single readings can be large; an effect the other way counts as inactive or inconclusive.

Columns and labels:
[1] = A CellTox Green Cytotoxicity Assay to monitor cytotoxicity in HEK293 cells - 40 hour (AID 1224871); further: nearly all actives have a fitted effect of over 45% in size
Method in brief: (§1)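 Real-time, in one plate: 600 HEK293 cells/well with dead-cell DNA dye, pinned compound after 5 h, 37 C incubation over 40 h; viable cells give no appreciable fluorescence.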

[2] = qHTS RealTime-Glo MT Cell Viability Assay in HEK293 cells - 16 hour (AID 1224872); further: top concentration of the series differs between compounds; nearly all actives have a fitted effect of over 50% in size
Method in brief: (§2)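 Assay medium contained NanoLuc luciferase plus cell-permeant prosubstrate, added with HEK293 cells at 600 cells/well. After 5 h at 37 C/5% CO2 compounds were added; plates stayed at 37 C for 40 h with serial luminescence reads.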

[3] = qHTS RealTime-Glo MT Cell Viability Assay in HepG2 cells - 8 hour (AID 1224873); further: nearly all actives have a fitted effect of over 55% in size
Method in brief: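 Real-time viability: cells seeded at 600 per well together with NanoLuc and cell-permeant prosubstrate, compounds added after 5 h incubation. Luminescence tracked at 0, 8, 16, 24, 32 and 40 h of exposure.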

[4] = qHTS RealTime-Glo MT Cell Viability Assay in HEK293 cells - 40 hour (AID 1224874); details: RealTime-Glo luminescence; max response: hits give low values; further: nearly all actives have a fitted effect of over 50% in size
Method in brief: (§3)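 Kinetic, non-lysing viability readout. Seed HEK293 (600/well) with reagent, incubate 5 h at 37 C/5% CO2, pin 23 nL compound in DMSO, incubate at 37 C, read luminescence at 0, 8, 16, 24, 32, 40 h.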

[5] = A CellTox Green Cytotoxicity Assay to monitor cytotoxicity in HEK293 cells - 24 hour (AID 1224875); further: series mostly up to about 77 µM; nearly all actives have a fitted effect of over 45% in size
Method in brief: as §1

[6] = A CellTox Green Cytotoxicity Assay to monitor cytotoxicity in HepG2 cells - 16 hour (AID 1224876); further: nearly all actives have a fitted effect of over 45% in size
Method in brief: (§4)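 Cytotoxicity was tracked as dead-cell DNA fluorescence in HepG2 cells treated with test compounds at 37 C; each time-point value comes from one kinetic series spanning 0, 8, 16, 24, 32 and 40 h.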

[7] = qHTS RealTime-Glo MT Cell Viability Assay in HepG2 cells - 32 hour (AID 1224877); further: nearly all actives have a fitted effect of over 55% in size
Method in brief: (§5)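 qHTS, HepG2, 600 cells/well, RealTime-Glo (NanoLuc + prosubstrate) added with cells; 5 h preincubation; DMSO compound addition; 37 C; luminescence at 0/8/16/24/32/40 h.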

[8] = A CellTox Green Cytotoxicity Assay to monitor cytotoxicity in HepG2 cells - 24 hour (AID 1224878); further: nearly all actives have a fitted effect of over 45% in size
Method in brief: as §4

[9] = A CellTox Green Cytotoxicity Assay to monitor cytotoxicity in HepG2 cells - 40 hour (AID 1224879); further: nearly all actives have a fitted effect of over 40% in size
Method in brief: as §4

[10] = qHTS RealTime-Glo MT Cell Viability Assay in HEK293 cells - 0 hour (AID 1224880)
Method in brief: as §3

[11] = A CellTox Green Cytotoxicity Assay to monitor cytotoxicity in HEK293 cells - 32 hour (AID 1224881); further: nearly all actives have a fitted effect of over 40% in size
Method in brief: as §1

[12] = A CellTox Green Cytotoxicity Assay to monitor cytotoxicity in HepG2 cells - 0 hour (AID 1224882); further: nearly all actives have a fitted effect of over 35% in size
Method in brief: as §4

[13] = A CellTox Green Cytotoxicity Assay to monitor cytotoxicity in HepG2 cells - 32 hour (AID 1224883); further: nearly all actives have a fitted effect of over 50% in size
Method in brief: as §4

[14] = A CellTox Green Cytotoxicity Assay to monitor cytotoxicity in HEK293 cells - 8 hour (AID 1224884); further: nearly all actives have a fitted effect of over 35% in size
Method in brief: as §1

[15] = qHTS RealTime-Glo MT Cell Viability Assay in HepG2 cells - 16 hour (AID 1224885); further: nearly all actives have a fitted effect of over 50% in size
Method in brief: as §5

[16] = qHTS RealTime-Glo MT Cell Viability Assay in HEK293 cells - 24 hour (AID 1224886)
Method in brief: as §2

[17] = qHTS RealTime-Glo MT Cell Viability Assay in HEK293 cells - 8 hour (AID 1224887)
Method in brief: as §3

[18] = A CellTox Green Cytotoxicity Assay to monitor cytotoxicity in HEK293 cells - 16 hour (AID 1224888); further: nearly all actives have a fitted effect of over 35% in size
Method in brief: as §1

[19] = qHTS RealTime-Glo MT Cell Viability Assay in HepG2 cells - 0 hour (AID 1224889); further: nearly all actives have a fitted effect of over 50% in size
Method in brief: as §5

[20] = A CellTox Green Cytotoxicity Assay to monitor cytotoxicity in HepG2 cells - 8 hour (AID 1224890); further: nearly all actives have a fitted effect of over 45% in size
Method in brief: as §4
On the % scale 0 is the no-effect control and ±100 the full control effect.

CC(=O)OCc1ccc2c(c1)OCO2
inactive: Potency [1] | Potency [2] | Potency [3] | max response [4] 2.92% and 8.23% | Potency [5] | Potency [6] | Potency [7] | Potency [8] | Potency [9] | Potency [10] | Potency [11] | Potency [12] | Potency [13] | Potency [14] | Potency [15] | Potency [16] | Potency [17] | Potency [18] | Potency [19] | Potency [20]

O=C(Cl)c1ccc(C(=O)Cl)cc1
inactive: Potency [1] | Potency [2] | Potency [3] | max response [4] -18.9% and 3.42% | Potency [5] | Potency [6] | Potency [7] | Potency [8] | Potency [9] | Potency [10] | Potency [11] | Potency [12] | Potency [13] | Potency [14] | Potency [15] | Potency [16] | Potency [17] | Potency [18] | Potency [19] | Potency [20]

OCC(O)CS (stereo not drawn)
inactive: Potency [1] | Potency [2] | Potency [3] | max response [4] 14.9% and 3.08% | Potency [5] | Potency [6] | Potency [7] | Potency [8] | Potency [9] | Potency [10] | Potency [11] | Potency [12] | Potency [13] | Potency [14] | Potency [15] | Potency [16] | Potency [17] | Potency [19] | Potency [20]

OC1CCCCC1
inactive: Potency [1] | Potency [2] | Potency [3] | max response [4] 6.11% and 1.84% | Potency [5] | Potency [6] | Potency [7] | Potency [8] | Potency [9] | Potency [10] | Potency [11] | Potency [12] | Potency [13] | Potency [14] | Potency [15] | Potency [16] | Potency [17] | Potency [18] | Potency [19] | Potency [20]

CCCCCCCC(=O)O
inactive: Potency [1] | Potency [2] | Potency [3] | max response [4] 3.06% and 7% | Potency [5] | Potency [6] | Potency [7] | Potency [8] | Potency [9] | Potency [10] | Potency [11] | Potency [12] | Potency [13] | Potency [14] | Potency [15] | Potency [16] | Potency [17] | Potency [19] | Potency [20]

CC[N+](CC)(CC(=O)Nc1c(C)cccc1C)Cc1ccccc1
inactive: Potency [1] | Potency [2] | Potency [3] | max response [4] -15.4% and 1.42% | Potency [5] | Potency [6] | Potency [7] | Potency [8] | Potency [9] | Potency [10] | Potency [11] | Potency [12] | Potency [13] | Potency [14] | Potency [15] | Potency [16] | Potency [17] | Potency [18] | Potency [19] | Potency [20]

OCc1ccc(Cl)cc1Cl
inactive: Potency [1] | Potency [2] | Potency [3] | max response [4] 3.27% and 4.82% | Potency [5] | Potency [6] | Potency [7] | Potency [8] | Potency [9] | Potency [10] | Potency [11] | Potency [12] | Potency [13] | Potency [14] | Potency [15] | Potency [16] | Potency [17] | Potency [18] | Potency [19] | Potency [20]

O=C1OC(=O)c2c(Cl)c(Cl)c(Cl)c(Cl)c21
inactive: Potency [1] | Potency [2] | Potency [3] | max response [4] 1.44% | Potency [5] | Potency [6] | Potency [7] | Potency [8] | Potency [9] | Potency [10] | Potency [11] | Potency [12] | Potency [13] | Potency [14] | Potency [15] | Potency [16] | Potency [17] | Potency [18] | Potency [19] | Potency [20]

CC1(C)C(=O)N(Cl)C(=O)N1Cl
inactive: Potency [1] | Potency [2] | Potency [3] | max response [4] 1.41% and 7.94% | Potency [5] | Potency [6] | Potency [7] | Potency [8] | Potency [9] | Potency [10] | Potency [11] | Potency [12] | Potency [13] | Potency [14] | Potency [15] | Potency [16] | Potency [17] | Potency [18] | Potency [19] | Potency [20]

CC(=O)OC(C)(C)C1CC=C(C)CC1 (stereo not drawn)
inactive: Potency [1] | Potency [2] | Potency [3] | max response [4] 3.8% and -15.5% | Potency [5] | Potency [6] | Potency [7] | Potency [8] | Potency [9] | Potency [10] | Potency [11] | Potency [12] | Potency [13] | Potency [14] | Potency [15] | Potency [16] | Potency [17] | Potency [18] | Potency [19] | Potency [20]

Clc1cccc(Cl)c1NC1=NCCN1
inactive: Potency [1] | Potency [2] | Potency [3] | max response [4] 1.29% and 0.883% | Potency [5] | Potency [6] | Potency [7] | Potency [8] | Potency [9] | Potency [10] | Potency [11] | Potency [12] | Potency [13] | Potency [14] | Potency [15] | Potency [16] | Potency [17] | Potency [18] | Potency [19] | Potency [20]

CC(C)=CCC/C(C)=C/C=O
inactive: Potency [1] | Potency [2] | Potency [3] | max response [4] 4.59% and 11.5% | Potency [5] | Potency [6] | Potency [7] | Potency [8] | Potency [9] | Potency [10] | Potency [11] | Potency [12] | Potency [13] | Potency [14] | Potency [15] | Potency [16] | Potency [17] | Potency [18] | Potency [19] | Potency [20]

Cc1ccccc1C=O
inactive: Potency [1] | Potency [2] | Potency [3] | max response [4] 5.78% and -0.406% | Potency [5] | Potency [6] | Potency [7] | Potency [8] | Potency [9] | Potency [10] | Potency [11] | Potency [12] | Potency [13] | Potency [14] | Potency [15] | Potency [16] | Potency [17] | Potency [18] | Potency [19] | Potency [20]
